The panel holds about 83,000 compounds, 20% with a hit somewhere; the sample as a whole holds those more often.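 Treatment: one concentration, 48 hours, 96-well format. Scoring: percent growth, with anything below 10 considered active.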 Calls of active or inactive are those of the source.
Tests used:
Assay in all cases: NCI-60 one-dose screen, 48 h (100 = growth as untreated, 0 = no growth, -100 = all killed)
HCT-15 colon = conditions: 10 µM unless noted
HT29 colon = conditions: 10 µM unless noted
SNB-75 CNS = conditions: 10 µM unless noted
SNB-19 CNS = conditions: 10 µM unless noted
U251 CNS = conditions: 10 µM unless noted
PC-3 prostate = conditions: 10 µM unless noted
SK-MEL-5 melanoma = conditions: 10 µM unless noted
UACC-62 melanoma = conditions: 10 µM unless noted
LOX IMVI melanoma = conditions: 10 µM unless noted
SK-MEL-28 melanoma = conditions: 10 µM unless noted
SK-MEL-2 melanoma = conditions: 10 µM unless noted
EKVX NSCLC = conditions: 10 µM unless noted
SN12C renal = conditions: 10 µM unless noted
UO-31 renal = conditions: 10 µM unless noted
ACHN renal = conditions: 10 µM unless noted
CAKI-1 renal = conditions: 10 µM
A498 renal = conditions: 10 µM unless noted
CCRF-CEM leukemia = conditions: 10 µM unless noted
MOLT-4 leukemia = conditions: 10 µM unless noted
TK-10 renal = conditions: 10 µM unless noted

Measured: growth

O=S(=O)(CCN1CCOCC1)Nc1cc(-c2ccc3ncnc(Nc4ccc(F)c(Cl)c4)c3c2)cnc1Cl
inactive: HCT-15 colon 16.2% | HT29 colon 14.6% | U251 CNS 13.5% | PC-3 prostate 13.4% | SN12C renal 18% | CAKI-1 renal 17% | CCRF-CEM leukemia 14.5%
active: SNB-75 CNS -20.7% | SNB-19 CNS 5.93% | SK-MEL-5 melanoma -5.68% | UACC-62 melanoma -16.4% | LOX IMVI melanoma 4.23% | SK-MEL-28 melanoma 2.15% | SK-MEL-2 melanoma 2.26% | EKVX NSCLC 7.72% | UO-31 renal -8.69% | ACHN renal 9.87% | A498 renal -40% | MOLT-4 leukemia -8.59%

CC[C@H]1[C@@H]2C=C[C@@H]3[C@H]4C/C=C\C(=O)NCCC[C@@H]5NC(=O)/C(=C(O)/C=C/[C@@H]4C[C@@H]3[C@H]2C[C@H]1C)C5=O
inactive: HT29 colon 14.4% | U251 CNS 46.5% | UACC-62 melanoma 72.6% | SK-MEL-28 melanoma 60.9% | SK-MEL-2 melanoma 46% | EKVX NSCLC 15.3%
active: HCT-15 colon -29.4% | SNB-75 CNS -85.6% | SNB-19 CNS -40.6% | PC-3 prostate -35.3% | SK-MEL-5 melanoma -70.4% | LOX IMVI melanoma -84.8% | SN12C renal -66.1% | UO-31 renal -78.2% | ACHN renal -84.1% | CAKI-1 renal -41.3% | A498 renal -18.4%

Nc1nc(-c2cc3c(cc2Cl)NC(=O)/C3=C/c2ccccc2)cs1
active: LOX IMVI melanoma 3.66%
inactive: HCT-15 colon 35.5% | HT29 colon 35.8% | SNB-75 CNS 64.8% | SNB-19 CNS 59.7% | U251 CNS 40.3% | PC-3 prostate 46.4% | SK-MEL-5 melanoma 24.7% | UACC-62 melanoma 43% | SK-MEL-28 melanoma 76.1% | SK-MEL-2 melanoma 71.3% | EKVX NSCLC 34.7% | SN12C renal 51.9% | UO-31 renal 45.6% | TK-10 renal 100% | CCRF-CEM leukemia 16.1% | MOLT-4 leukemia 21.8%

COc1ccc(/C=C/C(=O)c2ccc(Oc3ncnc4ccccc34)cc2)cc1OC
inactive: HCT-15 colon 24.3% | HT29 colon 27.4% | SNB-75 CNS 74.8% | SNB-19 CNS 64.9% | U251 CNS 50.9% | PC-3 prostate 82.1% | SK-MEL-5 melanoma 72.5% | UACC-62 melanoma 76.9% | LOX IMVI melanoma 13.8% | SK-MEL-28 melanoma 104% | SK-MEL-2 melanoma 89.8% | EKVX NSCLC 77.7% | SN12C renal 79% | UO-31 renal 51.1% | TK-10 renal 96.6% | A498 renal 98.9% | CCRF-CEM leukemia 46.4% | MOLT-4 leukemia 56.6%

COc1cc2ncnc(Oc3ccc(NC(=O)Nc4ccc(C5(C#N)CCCC5)cc4)c4ccccc34)c2cc1OC
inactive: HCT-15 colon 74.5% | HT29 colon 35% | SNB-75 CNS 36.1% | SNB-19 CNS 36.7% | PC-3 prostate 56.8% | SK-MEL-5 melanoma 50.2% | UACC-62 melanoma 40% | LOX IMVI melanoma 47.7% | SK-MEL-28 melanoma 64.1% | SK-MEL-2 melanoma 80.9% | EKVX NSCLC 57.7% | SN12C renal 21.3% | UO-31 renal 55.8% | TK-10 renal 24.1% | CCRF-CEM leukemia 77.5% | MOLT-4 leukemia 60.9%
active: U251 CNS -49.3%

CCCCOc1c(N)cc(Cl)cc1C(=O)OCCN(CC)CC
inactive: HCT-15 colon 111% | HT29 colon 74.8% | SNB-75 CNS 101% | SNB-19 CNS 101% | U251 CNS 90.1% | PC-3 prostate 80.9% | SK-MEL-5 melanoma 102% | UACC-62 melanoma 96.7% | LOX IMVI melanoma 103% | SK-MEL-28 melanoma 114% | SK-MEL-2 melanoma 90.9% | EKVX NSCLC 104% | SN12C renal 97% | UO-31 renal 82.3% | TK-10 renal 94.3% | CCRF-CEM leukemia 72.6% | MOLT-4 leukemia 58.4%

COc1ccc(Cl)cc1NC(=O)c1cc2c([nH]1)-c1nc(N)sc1CCC2
inactive: HCT-15 colon 97.7% | HT29 colon 83.2% | SNB-75 CNS 105% | SNB-19 CNS 112% | U251 CNS 101% | PC-3 prostate 97.8% | SK-MEL-5 melanoma 101% | UACC-62 melanoma 93.1% | LOX IMVI melanoma 91.7% | SK-MEL-28 melanoma 103% | SK-MEL-2 melanoma 98% | EKVX NSCLC 92.5% | SN12C renal 97.4% | UO-31 renal 79.4% | TK-10 renal 97.8% | A498 renal 95.9% | MOLT-4 leukemia 62%

Cc1cn(-c2cc(C(=O)Nc3cccc(-n4ccc5c(NC(=O)c6ccccc6)nccc54)c3)cc(C(F)(F)F)c2)cn1
inactive: SNB-75 CNS 27.2% | SNB-19 CNS 28.9% | PC-3 prostate 18.5% | UACC-62 melanoma 27.1% | SK-MEL-28 melanoma 33.3% | SK-MEL-2 melanoma 11.2% | EKVX NSCLC 45.6% | SN12C renal 21.7% | UO-31 renal 15.5% | ACHN renal 27.6% | A498 renal 16.1% | MOLT-4 leukemia 12.4%
active: HCT-15 colon 4.61% | HT29 colon -41.2% | U251 CNS -3.87% | SK-MEL-5 melanoma -54.5% | LOX IMVI melanoma 5.46% | CAKI-1 renal 2.7% | CCRF-CEM leukemia -21.7%

Nc1ncnc2c1ncn2C1OC(COC(c2ccccc2)(c2ccccc2)c2ccccc2)C(O)C1O (stereo not given)
inactive: HCT-15 colon 98.2% | HT29 colon 82.8% | SNB-75 CNS 76.2% | SNB-19 CNS 96.5% | U251 CNS 99.5% | PC-3 prostate 88.7% | SK-MEL-5 melanoma 92.3% | UACC-62 melanoma 95.6% | LOX IMVI melanoma 91.4% | SK-MEL-28 melanoma 96.2% | SK-MEL-2 melanoma 87.7% | EKVX NSCLC 91.6% | SN12C renal 93.7% | UO-31 renal 80.5% | ACHN renal 47.9% | CAKI-1 renal 57.7% | A498 renal 103% | CCRF-CEM leukemia 46.1% | MOLT-4 leukemia 78.8%

From PubChem BioAssay (NCI)
